Results: PubChem BioAssay (Tox21)
Where “and” joins values, the source holds several entries; their conditions need not be identical. Equal entries are not always repeated. Inconclusive results are not listed. Some structures have more than one record in an assay (separate samples or runs), and their calls can disagree. Calls of active or inactive are those of the source. Unless noted, calls follow the shape of the dose curve; as a rule, active = well fitted curve in the direction sought with a large enough effect in the repeat runs; inconclusive = weak or mixed curves; inactive = no such curve, though single readings can be large; an effect the other way counts as inactive or inconclusive.

Key:
[1] = qHTS assay to identify small molecule agonists of the vitamin D receptor (VDR) signaling pathway - cell viability counter screen (AID 743224); also: series mostly up to about 63 µM; nearly all actives have a fitted effect of over 50% in size
Summary of the method: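 Compounds were pin-transferred onto VDR-bla cells plated 4 h earlier; following 16 h incubation at 37C, cell viability was quantified by CellTiter-Glo luminescence after 30 min at room temperature.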

[2] = qHTS assay to identify small molecule antagonists of the vitamin D receptor (VDR) signaling pathway - cell viability counter screen (AID 743225); also: nearly all actives have a fitted effect of over 50% in size
Summary of the method: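 Parallel cytotoxicity test: VDR-UAS-bla HEK 293T, 3 nM (final) 1-alpha,25-dihydroxyvitamin D3 with test compound, 16 h, 37C. Endpoint is CellTiter-Glo luminescence in the same wells.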

[3] = qHTS assay to identify small molecule agonists of the NFkB signaling pathway - cell viability counter screen (AID 1159515; calls by dose curve; also: series mostly up to about 61 µM; nearly all actives have a fitted effect of over 55% in size)
Summary of the method: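 Parallel cytotoxicity counter screen in ME-180 cells carrying an NFkB-response-element beta-lactamase reporter, 2,000 cells/well. Compound exposure lasted 5 hr at 37 C, 5% CO2. Cell viability was quantified by CellTiter-Glo luminescence.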

[4] = qHTS assay to identify small molecule agonists of the endoplasmic reticulum stress response signaling pathway (AID 1159516; active = well fitted activation curve with a large enough effect in the signal ratio in the repeat runs, not every such curve was filed as active; the % refers to the signal ratio)
Summary of the method: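 Using a HeLa line with an ESRE-driven beta-lactamase gene, agonist activity was measured by FRET substrate fluorescence (460 and 530 nm emission) after cells were treated with compounds for 5 hr at 37 C and 5% CO2.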

[5] = qHTS assay to identify small molecule agonists of the endoplasmic reticulum stress response signaling pathway - cell viability counter screen (AID 1159517; calls by dose curve;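 also: HeLa cells carrying an ER stress response element beta-lactamase reporter; series mostly up to about 61 µM; nearly all actives have a fitted effect of over 50% in size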)
Summary of the method: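 Steps: seed 1,500 ESRE-bla HeLa cells per well; incubate overnight at 37 C, 5% CO2; add compounds in DMSO for 5 hr; run FRET substrate 2 hr RT; add CellTiter-Glo, wait 30 min, read luminescence.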

[6] = qHTS assay to identify small molecule antagonists of the retinoid-related orphan receptor gamma (ROR-gamma) signaling pathway - cell viability counter screen (AID 1159520); also: nearly all actives have a fitted effect of over 50% in size; also: potency is read from the fitted curve at half-maximal effect
Summary of the method: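 Tet-on ROR gamma CHO cells were given compounds for 2 hr, then doxycycline hyclate at 1 uM final, and incubated 16 hr at 37 C. Viability was measured as ATP content by CellTiter-Glo luminescence.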

[7] = qHTS assay to identify small molecule agonists of the AP-1 signaling pathway - cell viability counter screen (AID 1159525; calls by dose curve; also: nearly all actives have a fitted effect of over 55% in size)
Summary of the method: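 Same-well cytotoxicity counter screen of the Tox21 10K library in ME-180 cells. The readout is ATP-dependent luminescence after 5 h compound treatment. Data are normalised to DMSO and tetra n-octyl ammonium bromide controls.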

[8] = target: Retinoic acid receptor RXR-alpha (Homo sapiens) (UniProt P19793); assay: qHTS assay to identify small molecule agonists of the RXR signaling pathway (AID 1159527; calls by dose curve; also: nearly all actives have a fitted effect of over 35% in size)
Summary of the method: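 16 hr incubation of compound-treated RXR-alpha-UAS-bla HEK 293T cells (2% charcoal-stripped FBS, 37 C) preceded a 2 hr room-temperature LiveBLAzer FRET substrate step and blue/green fluorescence measurement.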

[9] = qHTS assay to identify small molecule antagonists of the retinoid acid receptor (RAR) signaling pathway - cell viability counter screen (AID 1159551); also: nearly all actives have a fitted effect of over 35% in size; also: potency is read from the fitted curve at half-maximal effect
Summary of the method: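 ATP-based viability, C3RL4 cells, 6 h at 37 C with 1 uM final retinol co-added after compound; luminescence read 30 min post CellTiter-Glo, RT.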

[10] = qHTS assay to identify small molecule antagonists of the retinoic acid receptor (RAR) signaling pathway (AID 1159552; also: nearly all actives have a fitted effect of over 50% in size; also: potency is read from the fitted curve at half-maximal effect)
Summary of the method: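 C3RL4 RARE-luc cells, overnight plating; retinol 1 uM final added right after compound; 6 hr 37 C; luciferase read at 30 min RT.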

[11] = qHTS assay to identify small molecule agonists of the retinoic acid receptor (RAR) signaling pathway (AID 1159553)
Summary of the method: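 Quantitative high-throughput format: the Tox21 10K library was tested on C3RL4 RARE-luciferase cells for 6 hr at 37 C and 5% CO2, with luminescence measured after a 30 min room-temperature reagent step.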

[12] = target: Nuclear receptor ROR-gamma (Homo sapiens) (UniProt P51449); assay: qHTS assay to identify small molecule antagonists of the retinoid-related orphan receptor gamma (ROR-gamma) signaling pathway (AID 1159521; also: nearly all actives have a fitted effect of over 50% in size; also: potency is read from the fitted curve at half-maximal effect)
Summary of the method: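 Decreased RORE-driven luciferase luminescence indicates antagonism. Tet-on RORγ CHO cells received compound, then 1 uM final doxycycline 2 h later; signal read after 16 h incubation.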

[13] = qHTS assay to identify small molecule agonists of the AP-1 signaling pathway (AID 1159526; calls by dose curve)
[14] = qHTS assay to identify small molecule agonists of the RXR signaling pathway - cell viability counter screen (AID 1159529); also: nearly all actives have a fitted effect of over 50% in size; also: potency is read from the fitted curve at half-maximal effect
Summary of the method: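 In this parallel viability measure, GeneBLAzer RXR-alpha HEK 293T cells (2% charcoal-stripped FBS) were given a 5 hr preincubation, treated with compounds 16 hr at 37 C, and read by CellTiter-Glo luminescence.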

[15] = qHTS assay to identify small molecule antagonists of the estrogen related receptor (ERR) signaling pathway - cell viability counter screen (AID 1224818);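 also: series mostly up to about 46 µM; viability measured after 17.5 h of compound exposure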
Summary of the method: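 Quantitative high-throughput viability counter screen in ERR cells. Compounds (DMSO) incubated 17.5 h at 37 C; read-out was CellTiter-Fluor fluorescence.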

[16] = qHTS assay to identify small molecule antagonists of the estrogen related receptor (ERR) signaling pathway (AID 1224819)
Summary of the method: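 ERR reporter cell line (NTP) plated at 2,000 cells/well, settled 6 h at 37C/5% CO2, then exposed to LOPAC compounds for 18 h at 37C. One-Glo luciferase luminescence read after 30 min at room temperature.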

[17] = qHTS assay to identify small molecule agonists of the estrogen related receptor (ERR) signaling pathway (AID 1224820)
Summary of the method: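 Following a 6 h settling period, 2,000 ERR cells per well receive DMSO-dissolved compounds by pin tool and incubate 18 h at 37 C; agonist activity is scored from One-Glo luminescence read 30 min post-addition.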

[18] = qHTS assay to identify small molecule antagonists of the estrogen related receptor signaling pathway with the pleiotropic PPARgamma coactivator (PGC) cell viability counter screen (AID 1224822; also: potency is read from the fitted curve at half-maximal effect)
Summary of the method: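 Cytotoxicity in the PGC/ERR cell line is assessed with CellTiter-Fluor, read as fluorescence intensity 30 min after reagent addition, following 17.5 h compound treatment at 37 C.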

[19] = qHTS assay to identify small molecule agonists of the estrogen related receptor signaling pathway with the pleiotropic PPARgamma coactivator (PGC) (AID 1224823)
Summary of the method: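 In this quantitative high-throughput screen, an 18 h, 37 C treatment of PGC/ERR cells with compounds in DMSO preceded a One-Glo luminescence read taken after 30 min at room temperature.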

Measured: Potency

Retinoic acid receptor RXR-alpha (Homo sapiens), sequence (P19793 whole entry, looked up): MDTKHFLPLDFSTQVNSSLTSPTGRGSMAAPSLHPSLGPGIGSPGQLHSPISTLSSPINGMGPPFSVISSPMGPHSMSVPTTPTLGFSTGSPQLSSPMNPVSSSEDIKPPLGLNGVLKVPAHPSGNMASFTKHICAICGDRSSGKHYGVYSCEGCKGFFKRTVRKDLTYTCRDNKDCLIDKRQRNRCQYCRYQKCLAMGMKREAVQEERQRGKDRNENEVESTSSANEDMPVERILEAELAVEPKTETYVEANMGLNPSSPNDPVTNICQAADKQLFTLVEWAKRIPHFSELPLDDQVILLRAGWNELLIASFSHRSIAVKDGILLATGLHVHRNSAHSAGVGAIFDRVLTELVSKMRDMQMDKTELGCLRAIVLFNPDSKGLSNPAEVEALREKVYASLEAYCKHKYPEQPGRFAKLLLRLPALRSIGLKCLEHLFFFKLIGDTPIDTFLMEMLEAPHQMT

COc1cc(Cl)c(OC)cc1Cl
not listed: [12] | [13] | [14] | [15] | [16] | [17] | [18] | [19]
inactive: all other assays above

O=C1NCN(c2ccccc2)C12CCN(CCCOc1ccc(F)cc1)CC2
inactive: [2] | [5] | [6] | [7] | [9]
active: [12] 23.7 µM

Clc1cccc2ccccc12
inactive: [1] | [2] | [5] | [6] | [12] | [13] | [8] | [14] | [9]

Nc1ccc([N+](=O)[O-])cc1[N+](=O)[O-]
inactive: [1] | [2] | [3] | [5] | [7] | [13] | [8] | [14] | [9]

COCC(C)N(C(=O)CCl)c1c(C)csc1C (configuration not stated)
inactive: [2] | [3] | [5] | [7] | [9]

CCOP(=S)(OCC)Oc1nc(Cl)c(Cl)cc1Cl
61.3 µM (active) and inactive: [9]
27.4 µM (active) and inactive: [12]
inactive: [1] | [2] | [3] | [5] | [6] | [7]
active: [14] 21.9 µM and 49 µM

CCOC(=O)COc1cc(-c2nn(C)c(OC(F)F)c2Cl)c(F)cc1Cl
not listed: [4] | [8] | [14] | [15] | [16] | [17] | [18] | [19]
inactive: all other assays above

NNC(=O)c1cccnc1
not listed: [3] | [11] | [15] | [16] | [17] | [18] | [19]
inactive: all other assays above

CO/N=C(/C(=O)OC)c1ccccc1COc1ccccc1C
inactive: [4] | [5] | [7] | [13] | [11]
active: [12] 2.73 µM | [10] 7.7 µM

COP(=S)(OC)Oc1cc(Cl)c(I)cc1Cl
inactive: [2] | [3] | [4] | [6] | [12] | [8] | [14] | [9] | [10] | [11]

O=C(N[C@H](c1ccccc1)[C@@H]1CN2CCC1CC2)c1c(Cl)ccc(C(F)(F)F)c1Cl
inactive: [2] | [3] | [4] | [5] | [6] | [7] | [14] | [9]

[CH3][Sn]([CH3])([Cl])[Cl]
inactive: [1] | [2] | [5] | [7] | [14] | [9]
active: [12] 4.93 µM and 6.86 µM | [10] 55.4 µM and 48.6 µM

O=C(O)C(F)(F)C(F)(F)C(F)(F)C(F)(F)C(F)(F)C(F)(F)C(F)(F)C(F)(F)C(F)(F)F
inactive: [2] | [3] | [4] | [6] | [12] | [8] | [9] | [11]

NC(=O)C(Cl)(Cl)Cl
not listed: [3] | [6] | [15] | [16] | [17] | [18] | [19]
inactive: all other assays above

CCOS(C)(=O)=O
not listed: [6] | [8] | [12] | [15] | [16] | [17] | [18] | [19]
inactive: all other assays above

Cn1sc(Cl)cc1=O
inactive: [1] | [2] | [3] | [4] | [5] | [7] | [8] | [9] | [10] | [11]
active: [6] 61.1 µM

CCCCCCC#N
inactive: [1] | [2] | [5] | [6] | [12] | [13] | [14] | [9] | [10]

NC(=O)CI
active: [18] 12.3 µM
inactive: [1] | [4] | [5] | [9] | [15] | [16] | [17] | [19]

CCC(COC(=O)c1cc(OC)c(OC)c(OC)c1)(c1ccccc1)N(C)C (configuration not stated)
inactive: [1] | [2] | [4] | [5] | [12] | [7] | [8] | [14]

CC1Sc2c(C(=O)O)c(=O)c3cc(F)c(N4CCNCC4)cc3n21 (configuration not stated)
not listed: [3] | [4] | [14] | [15] | [16] | [17] | [18] | [19]
inactive: all other assays above

O=C(O)c1ccccc1C(=O)Nc1cccc2ccccc12
not listed: [4] | [6] | [13] | [15] | [16] | [17] | [18] | [19]
inactive: all other assays above

C=CC(=O)OC
not listed: [4] | [12] | [15] | [16] | [17] | [18] | [19]
inactive: all other assays above

O=C(NC(=O)c1c(F)cccc1F)Nc1cc(Cl)c(Oc2ncc(C(F)(F)F)cc2Cl)c(Cl)c1
inactive: [4] | [5] | [7] | [9]
active: [12] 20.8 µM

Clc1ccc(C(OCCN2CCCCC2)c2ccccc2)cc1 (configuration not stated)
inactive: [2] | [4] | [5] | [7] | [9]
